# Bioassay records deposited in PubChem by National Center for Advancing Translational Sciences (NCATS).
# Coupling enz: qHTS Assay for Inhibitors of Fructose-1,6-bisphosphate Aldolase from Giardia Lamblia: Coupling assay counterscreen. coupling enzyme system counterscreen, AmpLite Red fluorescence. activity change, negative = inhibition, % at 58.2 µM, hits read low. 290,000 compounds, 0.67% hits. AID 2472, 2010; in the data active means activity change below about -30%
#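 Coupling enzymes only (glyceraldehyde-3-phosphate) + compound, at 57.5 uM final, 10 min RT; add substrate/coupling/AmpLite Red mix, 20 min RT; fluorescence ex 525/em 598 nm. Actives flag coupling-system interference.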
# Tau FP inhib: qHTS for Inhibitors of Tau Fibril Formation, Fluorescence Polarization; Microtubule-associated protein tau (Homo sapiens), P10636; K18 P301L tau heparin fibrillization, Alexa594 FP, 6 h; Potency, µM (highest dose often 57.7 µM), for inactives: at the highest dose activity, negative = inhibition, actives largely listed as inhibitors; 280,000 compounds, 0.39% hits; further: potency means the concentration at half of the fitted maximal effect; nearly all actives have a fitted effect of over 55% in size
# Target sequence (P10636 561-689 P618L limits assumed): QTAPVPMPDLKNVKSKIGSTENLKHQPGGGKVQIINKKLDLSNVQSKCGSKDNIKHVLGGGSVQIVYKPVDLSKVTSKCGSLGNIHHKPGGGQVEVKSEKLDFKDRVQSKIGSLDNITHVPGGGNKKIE
#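 Quantitative HTS format: compounds meet 15 uM recombinant K18 P301L tau and Alexa 594-tau tracer in 100 mM sodium acetate pH 7; 20 uM heparin triggers fibrillization at 37 C over 6 hr; FP gives the signal.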
# Tau ThT inhib: qHTS for Inhibitors of Tau Fibril Formation, Thioflavin T Binding | Microtubule-associated protein tau (Homo sapiens), P10636 | recombinant tau K18 P301L, heparin-induced fibrillization, ThT fluorescence | Potency, µM (highest dose often 57.4 µM), for inactives: at the top dose activity, negative = inhibition, most hits filed as inhibitors | 270,000 compounds, 2.1% hits | AID 1460, 2008; further: potency means the concentration at half of the fitted maximal effect; nearly all actives have a fitted effect of over 55% in size
#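 In this qHTS, human K18 P301L tau is incubated with compound and heparin for 6 hr at 37 C, and Thioflavin T fluorescence then reports fibril load.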
# Tau fluor cs: Counterscreen qHTS for Inhibitors of Tau Fibril Formation, Fluorescence Polarization. 280,000 compounds, 0.93% hits. tau K18 P301L (four-repeat tau fragment) Alexa594 fluorescence, heparin fibrillization. AID 1463, 2008. Potency, µM (top dose mostly 57.7 µM), inactives show at the highest dose activity change, negative = decrease; further: potency means the concentration at half of the fitted maximal effect; nearly all actives have a fitted effect of over 55% in size
#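 Human K18 P301L tau (15 uM unlabeled plus 0.24 uM Alexa 594-labeled, final) in 100 mM sodium acetate pH 7 was mixed with compound and 20 uM heparin and incubated 6 hr at 37 C.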
# An asterisk follows results filed as active; ? = inconclusive; nt = no result shown; [ ] = another dose, or the depositor's remark. In the library only some 2.7% were active in any assay of this set; here they are far more common. Unless noted, the call rests on the fitted dose curve; in most records, active means well fitted curve in the direction sought with a large enough effect; inconclusive means small, poorly fitted or top-dose-only effect, or another doubt; inactive means no such curve, though single readings can be large; an effect the other way counts as inactive or inconclusive. On the % scale 0 is the no-effect control and ±100 the full control effect.
SMILES,Coupling enz,Tau FP inhib,Tau ThT inhib,Tau fluor cs
c1ccc(N2CCN(c3nc4cc5c(cc4s3)OCO5)CC2)cc1,0.3,-3.7%,2.51µM*,-18.1%
COc1ccc2[nH]cc(CCn3ccc(O)c(C/C=C/c4ccccc4)c3=O)c2c1,-0.4,?,?,25.1µM*[quencher]
NC(=O)CSc1ncc(-c2ccc([N+](=O)[O-])cc2)[nH]1,-0.2,-4.5%,?,-15.5%
COC(=O)COc1ccc(C2Nc3c(Cl)ccc(C(=O)O)c3C3C=CCC32)cc1 (configuration not stated),-2.9,-17.4%,?,-28.5%
Cc1nnc(Sc2cc(NCCO)c([N+](=O)[O-])c3nonc23)s1,-22.2,?,7.94µM*,?
COc1cccc2c1C(=O)c1ccc3ccccc3c1C2=O,2.6,?,?,?
CC(C(=O)N1CCCCC1)N1C(=O)c2ccccc2C1=O (configuration not stated),-1.1,2.3%,-5.3%,-0.3%
COc1ccc(N/N=C(\C#N)C(=N)SCc2ccccc2)cc1,-0.2,5.1%,14.1µM*,?
CCc1ccc(NC(=O)C(=O)NCCc2sc(-c3ccc(OC)c(OC)c3)nc2C)cc1,nt,0.7%,-1.6%,-1.7%
COC1CCC(C(=O)c2ccc3nc4c(cc3c2)CCCO4)CC1 (configuration not stated),2.7,-8.2%,-10.2%,-7.8%
CC(C)(C)c1ccc(C(=O)Nc2cc(-c3ccccc3)nn2-c2ccccc2)cc1,nt,-8.7%,13.2%,8.6%
CCN(CC)c1ccc(/C=N/NC(=O)c2ccc(O)cc2)cc1,0.6,16.2%,3.16µM*,?
CCOC(=O)C1CCN(C(=O)C2CCN(c3nnc(C)c4c(C)n(-c5ccccc5)nc34)CC2)CC1,nt,1.7%,14.6%,12.5%
Cc1ccc(C)c(CN2C(=O)COc3ccccc32)c1,-0.4,nt,nt,nt
COc1cc(OC)c(NC(=O)Nc2cccc(OCc3cc(=O)n4ccccc4n3)c2)cc1Cl,nt,7.9%,?,6.31µM*[quencher]
Cc1ccccc1Oc1cc(NC(=O)Cn2cnc([N+](=O)[O-])c2)cc([N+](=O)[O-])c1,-5.9,?,?,12.6µM*[quencher]
COc1cccc(/C=C/c2nc(C#N)c(NCCc3ccc(OC)c(OC)c3)o2)c1,nt,?,?,12.6µM*[quencher]
CC(=O)Nc1cccc(-c2cc(-c3c(Cl)cccc3Cl)no2)c1,-2.3,?,2.5%,?
CN(C)c1ccc(N/C=C/C(=O)c2ccccc2)cc1,-20.7,-18.1%,1.78µM*,?
CC(=O)Oc1ccc(N2C(=O)C3C(C2=O)C(C(=O)c2ccc(Cl)cc2)N2CCCC32)cc1 (configuration not stated),-0.2,?,35.5µM*,-16.1%
COc1ccc(CCNC(=O)CSC2=Nc3ccccc3C3=NC(CCC(=O)NCc4ccccc4)C(=O)N23)cc1OC (configuration not stated),nt,-11.9%,-10.6%,-9.3%
S=C(Nc1ccc(Cl)cc1)c1nc2ccccc2s1,-0.1,-6.7%,?,-20.4%
Nc1ccc(O)c2c1C(=O)c1ccccc1C2=O,4.0,4.7%,1.5%,-1.5%
CO/N=C\c1ccc(C(=O)N2[C@H](c3ccc(C)cc3)[C@@H](C)CC[C@H]2C(=O)OC)cc1,0.7,-0.1%[11.6 µM],0.7%[11.5 µM],-1.7%[11.6 µM]
CN(C)CC(O)Cn1c2ccc(Br)cc2c2cc(Br)ccc21 (configuration not stated),nt,25.1µM*,16.4%,?
SMILES,Coupling enz,Tau FP inhib,Tau ThT inhib,Tau fluor cs
C/C=C/c1ccc2oc(-c3ccc(O)cc3)c(C)c2c1,2.8,?,17.8µM*,14.1µM*[quencher]
S=C(Nc1ccc(N2CCOCC2)cc1)Nc1ccc2nc(-c3ccco3)c(-c3ccco3)nc2c1,-24.5,?,2.24µM*,7.94µM*[quencher]
Cc1cccc(-n2c(-c3ccco3)nc3c(cnn3-c3ccc(F)cc3)c2=O)c1,nt,-8.4%,-14.0%,-23.9%
O=[N+]([O-])c1ccc(-c2cnc(SC(c3ccccc3)c3ccccc3)[nH]2)cc1,3.8,?,?,3.98µM*[quencher]
CCOC(=O)C1CCCN(c2cc(NCCCO)c([N+](=O)[O-])c3nonc23)C1 (configuration not stated),-2.9,3.4%,-7.5%,13.3%
O=C(c1ccccc1)c1c[nH]c2ccccc12,-0.1,nt,nt,nt
CCOC(=O)c1c(N)n(-c2ccccc2CC)c2nc3ccccc3nc12,nt,1.3%,1.1%,-6.5%
CCN1CCN(C(=S)c2ccc(Cl)cc2)CC1,-53.7*,?,?,-21.2%
CCOc1ccc(C(=O)Nc2ccc3nc(N(CC)CC)cc(C)c3c2)cc1,nt,9.3%,?,15.8µM*[quencher]
COc1ccc(N/C=C/C(=O)C(F)(F)F)cc1,-3.9,14.2%,-7.6%,-3.7%
O=C1C(O)=C(O)C(=O)C(O)=C1O,-14.6,?,12.6µM*,-21.7%
COc1ccc(C2NC(=O)C(C#N)=C(S)N2c2ccc(C)cc2)cc1OC (configuration not stated),6.0,?,31.6µM*,-18.7%
